# In PubChem BioAssay (NCI):
# This is part of a sample that, as a whole, favours compounds with a hit. Of some 83,000 tested, about 20% had one in any assay.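 Negative percent growth values reflect cell death: -40 means 40% of the cells present at the start died, and -100 means all died.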 Values without a mark were called inactive. Calls of active or inactive are those of the source. How the source made its calls: active means growth percent below 10; inactive means the rest.
# Test system: BT-549 breast
# Experiment: NCI-60 one-dose screen, 48 h (100 = growth as untreated, 0 = no growth, -100 = all killed)
# Conditions: 10 µM unless noted
row,SMILES,growth
1,N#Cc1cccc(/C=C(/C(=O)c2ccccc2)c2ccccc2)c1,26.7%
2,CCN1C(=O)c2ccc3c4c(ccc(c24)C1=O)C(=O)N(CCCNCc1ccccc1OC)C3=O,-75.9% (active)
3,O=C(/C=C/c1ccc(Cl)cc1)c1ccccc1,104%
4,O=C(/C(=C/c1cccc([N+](=O)[O-])c1)c1ccccc1)c1ccccc1,33.1%
5,Nc1nc2ncc(CCNc3ccc(C(=O)NC(CCC(=O)O)C(=O)O)cc3)nc2c(=O)[nH]1 (configuration not stated),114%
6,Cc1c(C(N)=O)sc2ncn(Cc3ccccc3)c(=O)c12,62.6%
7,c1ccc(-c2nn[nH]n2)c(-c2ccc(CN3CCN(c4nsc5ccccc45)CC3)cc2)c1,106%
8,NC(=O)NN=C(C1CC1)C1CC1,106%
9,COc1cc2c(-c3nc4cc(Cl)c(F)cc4s3)cc(=O)oc2c(C)c1OC,-81.8% (active)
10,N#Cc1ccc(NC(=O)Nc2ccc(Oc3ccc(NC(=O)Nc4ccc(C#N)cc4)cc3)cc2)cc1,-15.5% (active)
11,CC1(C)OC(=O)C(=Cc2ccccc2Br)C(=O)O1,107%
12,O=C(/C=C/c1cc2ccccc2[nH]c1=O)c1ccc(Cl)cc1,29.4%
13,Cc1cc(N2CCOCC2)nc(N2CCOCC2)n1,73.6%
14,CC/C=C\C=C/C(=O)N/C=C/CC1Cc2cccc(O)c2C(=O)O1 (configuration not stated),75.2%
15,COc1ccc(-c2csc(NC(=O)c3cc(O)c(O)c(O)c3)n2)cc1,66.9%
16,NNC(=O)C1CC2c3ccccc3C1c1ccccc12 (configuration not stated),102%
17,COc1ccc(OC)c(NC(=O)c2cc3oc4ccccc4c3cc2O)c1,89.1%
18,CCCc1cc(=O)n2c(C(=O)Nc3ccccc3OC)c(C(=O)Nc3ccc(F)cc3)sc2n1,-14.2% [30 µM] (active)
19,N#Cc1c2ccccc2c2n1-c1ccccc1OC(c1ccccc1)C2=O (configuration not stated),9.32% (active)

row,SMILES,growth
1,CCOC(=O)/C(=C/c1ccccc1)C(=O)c1ccccc1,73.4%
2,O=C(Nc1nc(-c2ccccc2)cs1)c1cc(O)c(O)c(O)c1,46%
3,COc1cc(/C=C2\CCC/C(=C\c3ccc(OCC4CO4)c(OC)c3)C2=O)ccc1OCC1CO1 (configuration not stated),30.3%
4,C/C(=N\N1CC(=O)NC1=O)c1ccc([N+](=O)[O-])o1,100%
5,Cc1ccc(C(C)C)cc1NC(=O)Nc1ccc([N+](=O)[O-])cc1,-1.5% (active)
6,O=C1Cc2cc(CCn3cncn3)c(Cl)cc2N1,68%
7,COc1cc(OC)c2cc(C(=O)O)c(=O)oc2c1,77.5%
8,Cn1c(=O)c2nc(SCc3ccccc3)n(C)c2n(C)c1=O,107%
9,O=C1OCCCCCCCCCC#Cc2ccccc21,124%
10,COc1cc(/C=C/C(=O)c2c(-c3ccc(Cl)cc3)nc3sc(C)nn23)cc(OC)c1OC,79.3%
11,COc1cc2c(C#N)n3c(c2cc1OC)C(=O)C(c1ccccc1)Oc1ccccc1-3 (configuration not stated),-7.13% (active)
12,O=C(Cc1ccccn1)C(F)(F)C(F)(F)C(F)(F)F,127%
13,COc1cc(/C=C/C(=O)Nc2ccc3c(c2)/C(=C\c2cccn2C)C(=O)N3)cc(OC)c1OC,46.6%
14,COc1cc(/C=C/C(=O)c2c(-c3ccc(F)cc3)nc3sc(C)nn23)cc(OC)c1OC,12%
15,CN(C)c1ccc(/C=C\c2ccnc3ccccc23)cc1,-0.99% (active)
16,CC[C@]1(O)CC2CN(CCc3c([nH]c4ccccc34)[C@@](C(=O)OC)(c3cc4c(cc3OC)N(C)[C@H]3[C@@](O)(C(=O)OC)[C@H](OC(C)=O)[C@]5(CC)C=CCN6CC[C@]43[C@@H]65)C2)C1 (some centres not stated),34.2%
17,CCOC(=O)c1c(C)nc(C)c(C(=O)OCC)c1-c1cccnc1,106%
18,COc1ccc(/C=C(\C#N)c2ccccc2)cc1,85.4%
